Reference: PubChem BioAssay (NCI)
Compounds without any hit were thinned out: in the full panel of roughly 79,000, 15% have a hit. Calls of active or inactive are those of the source. Cut-off read from the data, not from the text of the source: active = growth inhibition above about 70%; inactive = the rest.

Columns and labels:
[1] = NCI Yeast Anticancer Drug Screen. Data for the rad50 strain (AID 155);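 note: 0% = growth of vehicle-only cultures of the same strain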; conditions: S. cerevisiae rad50 strain growth inhibition, active compounds read high
Method in brief: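 Vehicle-treated cultures provide the reference for the growth inhibition reported for compound-exposed, repair-deficient yeast.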

[2] = NCI Yeast Anticancer Drug Screen. Data for the mec2-1 strain (AID 157); conditions: S. cerevisiae mec2-1 strain, active compounds read high
Method in brief: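 Readout is yeast growth inhibition, normalised to vehicle-treated controls, in the mec2-1 strain exposed to compound.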

[3] = NCI Yeast Anticancer Drug Screen. Data for the sgs1 mgt1 strain (AID 161);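 note: 0% = growth of cultures given vehicle only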; conditions: S. cerevisiae sgs1 mgt1 strain, active compounds read high
Method in brief: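 Yeast cells carrying a defined DNA-repair defect were exposed to test compounds. Growth inhibition was measured relative to vehicle-treated controls.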

[4] = NCI Yeast Anticancer Drug Screen. Data for the cln2 rad14 strain (AID 165);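 note: 0% = growth equal to vehicle treated cultures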; conditions: S. cerevisiae cln2 rad14 strain, active compounds read high
Method in brief: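 Relative to vehicle controls, growth inhibition of compound-treated cln2 rad14 yeast was recorded.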

[5] = NCI Yeast Anticancer Drug Screen. Data for the bub3 strain (AID 167); conditions: S. cerevisiae bub3 mutant strain, active compounds read high
Method in brief: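 Mutant yeast screening strain plus compound; vehicle-treated cultures serve as the 0% inhibition reference.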

[6] = NCI Yeast Anticancer Drug Screen. Data for the mlh1 rad18 strain (AID 175); conditions: S. cerevisiae mlh1 rad18 strain growth inhibition, active compounds read high
Method in brief: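 Test agents were incubated with a yeast strain of defined genotype (DNA damage repair defect). Inhibition of growth was derived by comparison with vehicle-exposed cultures.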

[7] = at 5.0 µM (retest, dose inferred, filed as 0.5)
[8] = at 50.0 µM (retest, dose inferred, filed as 5.0)

Measured: growth inhibition

CN(C)CCCN=c1c2ccccc2n(O)c2ccccc12
inactive: [1]; [7] -8% | [1]; [8] -6% | [1]; at 50.0 µM -27.9% | [2]; [7] -16% | [2]; [8] -19% | [2]; at 50.0 µM -6.95% | [3]; [7] -16% | [3]; [8] -3% | [3]; at 50.0 µM -32.5% | [4]; [7] 22% | [4]; [8] 20% | [4]; at 50.0 µM 24.7% | [5]; [7] -4% | [5]; [8] -20% | [5]; at 50.0 µM -9.35% | [6]; [7] -20% | [6]; [8] -16% | [6]; at 50.0 µM 8.3%

c1ccc(CCC2=Nc3ccccc3CO2)cc1
inactive: [1]; [7] -160% | [1]; [8] -155% | [1]; at 50.0 µM 7.75% | [2]; [7] -48% | [2]; [8] -56% | [2]; at 50.0 µM -6.5% | [3]; [7] -64% | [3]; [8] -63% | [3]; at 50.0 µM 12.2% | [4]; [7] -67% | [4]; [8] -87% | [4]; at 50.0 µM 13.3% | [5]; [7] -68% | [5]; [8] -69% | [5]; at 50.0 µM -18.7% | [6]; [7] -126% | [6]; [8] -124% | [6]; at 50.0 µM -8.4%

NC1OC(COC(=O)c2ccccc2)C(O)C(OC(=O)c2ccccc2)C1OC(=O)c1ccccc1 (stereo not given)
inactive: [1]; [7] 0% | [2]; [7] 2% | [3]; [7] 11% | [4]; [7] 11% | [5]; [7] -1% | [6]; [7] 4%
active: [1]; [8] 97% | [1]; at 50.0 µM 97% | [2]; [8] 98% | [2]; at 50.0 µM 96.8% | [3]; [8] 98% | [3]; at 50.0 µM 97.7% | [4]; [8] 97% | [4]; at 50.0 µM 95.3% | [5]; [8] 98% | [5]; at 50.0 µM 93.8% | [6]; [8] 97% | [6]; at 50.0 µM 95.8%

C=CCOc1ccccc1C(OCC)OCC
active: [1]; [8] 74% | [3]; [8] 76% | [5]; [8] 81% | [6]; [8] 87%
inactive: [1]; [7] 8% | [1]; at 50.0 µM 46.5% | [2]; [7] 7% | [2]; [8] 35% | [2]; at 50.0 µM 23.3% | [3]; [7] 8% | [3]; at 50.0 µM 52.6% | [4]; [7] 11% | [4]; [8] 32% | [4]; at 50.0 µM 7.75% | [5]; [7] 7% | [5]; at 50.0 µM 30.2% | [6]; [7] 0% | [6]; at 50.0 µM 43.8%

C/C(=N/NC(N)=O)c1ccc(Cl)s1
inactive: [1]; [7] 0% | [1]; [8] -1% | [1]; at 50.0 µM 12.9% | [2]; [7] 23% | [2]; [8] -3% | [2]; at 50.0 µM 5% | [3]; [7] -1% | [3]; [8] 0% | [3]; at 50.0 µM -4.35% | [4]; [7] -8% | [4]; [8] -3% | [4]; at 50.0 µM 52.9% | [5]; [7] -2% | [5]; [8] -7% | [5]; at 50.0 µM 9.4% | [6]; [7] -5% | [6]; [8] -1% | [6]; at 50.0 µM 1.6%

COC(=O)C(=C(c1ccccc1)c1ccccc1)c1ccccc1
inactive: [1]; [7] 3% | [1]; [8] -1% | [1]; at 50.0 µM 25.8% | [2]; [7] 0% | [2]; [8] 4% | [2]; at 50.0 µM 23.1% | [3]; [7] 4% | [3]; [8] -1% | [3]; at 50.0 µM 52% | [4]; [7] 0% | [4]; [8] 4% | [4]; at 50.0 µM 43.1% | [5]; [7] -2% | [5]; [8] -3% | [6]; [7] -3% | [6]; [8] 7% | [6]; at 50.0 µM 35.6%
active: [5]; at 50.0 µM 89.6%

CC[N-]c1nncs1.CC[N-]c1nncs1.CC[N-]c1nncs1.CC[N-]c1nncs1.[Cl][Rh][Cl]
inactive: [1]; [7] -8% | [2]; [7] 43% | [3]; [7] 11% | [4]; [7] 0% | [5]; [7] -4% | [6]; [7] 15%
active: [1]; [8] 95% | [1]; at 50.0 µM 97.7% | [2]; [8] 74% | [2]; at 50.0 µM 97.8% | [3]; [8] 93% | [3]; at 50.0 µM 98.5% | [4]; [8] 77% | [4]; at 50.0 µM 91% | [5]; [8] 77% | [5]; at 50.0 µM 95.6% | [6]; [8] 95% | [6]; at 50.0 µM 97.6%

C/C(=N\NC(=S)Nc1ccc(N(C)C)cc1)c1ccccn1
active: [1]; at 50.0 µM 72.2% | [2]; at 50.0 µM 97.5% | [3]; [8] 74% | [3]; at 50.0 µM 79.7% | [4]; [8] 72% | [6]; [8] 78% | [6]; at 50.0 µM 82.3%
inactive: [1]; [7] -1% | [1]; [8] 23% | [2]; [7] -4% | [2]; [8] 68% | [3]; [7] -2% | [4]; [7] 1% | [4]; at 50.0 µM 31.8% | [5]; [7] -1% | [5]; [8] 35% | [5]; at 50.0 µM 46.3% | [6]; [7] -7%

CCCCCCCCCCCCCCCCC/C=N\NC(=O)CCCC(=O)N/N=C/CCCCCCCCCCCCCCCCC
active: [1]; at 50.0 µM 98.7% | [2]; at 50.0 µM 99.1% | [3]; at 50.0 µM 98% | [4]; at 50.0 µM 99% | [5]; at 50.0 µM 99.2% | [6]; at 50.0 µM 98.3%
inactive: [1]; [7] 1% | [1]; [8] -3% | [2]; [7] -4% | [2]; [8] -2% | [3]; [7] -2% | [3]; [8] -3% | [4]; [7] 4% | [4]; [8] 10% | [5]; [7] 7% | [5]; [8] 25% | [6]; [7] 2% | [6]; [8] -25%

COc1cc2c3c(c4ccc(OC)c(OC)c4c2cc1OC)CN1CCC[C@@H]1C3
inactive: [1]; [7] 11% | [2]; [7] 8% | [3]; [7] 15% | [4]; [7] 1% | [5]; [7] 8% | [6]; [7] -29%
active: [1]; [8] 95% | [1]; at 50.0 µM 92% | [2]; [8] 99% | [2]; at 50.0 µM 93.5% | [3]; [8] 96% | [3]; at 50.0 µM 93% | [4]; [8] 92% | [4]; at 50.0 µM 91.2% | [5]; [8] 98% | [5]; at 50.0 µM 92.3% | [6]; [8] 93% | [6]; at 50.0 µM 88.5%
